Consider 21 compounds from PubChem BioAssay (Tox21).

A short description of assay [1]: qHTS assay to identify small molecule agonists of the hypoxia (HIF-1) signaling pathway - cell viability counter screen (AID 1224844; calls by dose curve; further: nearly all actives have a fitted effect of over 50% in size). Put shortly: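 In this counter screen, HRE-bla ME-180 cell viability after 17 hrs of compound exposure at 37C was read by CellTiter-Glo luminescence, multiplexed with the beta-lactamase reporter measurement.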
(In general: qHTS replaces the single test concentration by a dilution series.)

Assay [2] in a line: qHTS assay to identify small molecule agonists of H2AX (AID 1224845; active means well fitted activation curve with a large enough effect in the signal ratio in the repeat runs, not every such curve was filed as active; the % refers to the signal ratio). Put shortly:
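Wild-type CHO-K1 cells plated overnight, then exposed 3 hr at 37C to compounds at 15 concentrations (0.76% DMSO). Lysed, then HTRF anti-pH2AX(S139)-cryptate/anti-H2AX-d2 detection after 24 hr at room temperature; emissions 665 and 620 nm.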

Assay [3] can be described thus: qHTS assay to identify small molecule agonists of the hypoxia (HIF-1) signaling pathway (AID 1224846; active means well fitted activation curve with a large enough effect in the signal ratio in the repeat runs, not every such curve was filed as active; the % refers to the signal ratio). The essentials:
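ME-180 HRE-bla reporter cells; compounds in DMSO, 17 h at 37C; read-out beta-lactamase via CCF4-AM FRET.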

Assay [4] can be described thus: qHTS assay to identify small molecule agonists of H2AX - cell viability counter screen (AID 1224847; calls by dose curve; further: nearly all actives have a fitted effect of over 30% in size; further: potency means the concentration at half of the fitted maximal effect). Put shortly:
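CHO-K1 cells plated overnight at 37C, then exposed 3 h at 37C to compounds at 15 concentrations (0.76% DMSO final). Viability by CellTiter-Glo luminescence after 30 min at room temperature.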

Assay [5] in a line: qHTS assay to identify small molecule antagonists of the estrogen related receptor (ERR) signaling pathway from Tox21 library (AID 1224848). Further: nearly all actives have a fitted effect of over 50% in size. Further: potency means the concentration at half of the fitted maximal effect. The essentials: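 Tox21 10K compounds in DMSO tested for ERR pathway antagonism in NTP's ERR cell line; 18 h, 37 C exposure; ONE-Glo luminescence.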
Assay [6] is described as follows: qHTS assay to identify small molecule agonists of the estrogen related receptor (ERR) signaling pathway from Tox21 library (AID 1224849; calls by dose curve; further: nearly all actives have a fitted effect of over 15% in size). Particulars: ERR reporter cell line, ONE-Glo luciferase, 18 h. The essentials: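 Luciferase activity in ERR pathway reporter cells served as the agonist readout; exposure lasted 18 h at 37 C, with ONE-Glo detection after 30 min at room temperature.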

Assay [7] can be described thus: qHTS RealTime-Glo MT Cell Viability Assay in HepG2 cells - 24 hour (AID 1224867). Further: nearly all actives have a fitted effect of over 50% in size. The essentials:
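HepG2 cells were seeded at 600 cells/well together with NanoLuc luciferase and a cell-permeant prosubstrate, preincubated 5 h at 37 C/5% CO2, then pin-dosed with compounds in DMSO. Nonlytic luminescence from viable cells was read at each time point.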

Assay [8] in a line: qHTS RealTime-Glo MT Cell Viability Assay in HEK293 cells - 32 hour (AID 1224868). Further: nearly all actives have a fitted effect of over 50% in size. Further: potency means the concentration at half of the fitted maximal effect. The essentials:
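HEK293 cells were seeded at 600 cells/well together with NanoLuc luciferase and cell-permeant prosubstrate, preincubated 5 h at 37 C/5% CO2, then given compound in DMSO by pintool. Luminescence from viable-cell prosubstrate reduction was read repeatedly over 40 h.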

Assay [9] can be described thus: A CellTox Green Cytotoxicity Assay to monitor cytotoxicity in HEK293 cells - 0 hour (AID 1224869). Further: nearly all actives have a fitted effect of over 50% in size. Further: potency means the concentration at half of the fitted maximal effect. Put shortly: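 Real-time, in one plate: 600 HEK293 cells/well with dead-cell DNA dye, pinned compound after 5 h, 37 C incubation over 40 h; viable cells give no appreciable fluorescence.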
Assay [10] can be described thus: qHTS RealTime-Glo MT Cell Viability Assay in HepG2 cells - 40 hour (AID 1224870). Further: nearly all actives have a fitted effect of over 50% in size. Put shortly: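 HepG2 cells mixed with RealTime-Glo MT reagents (NanoLuc plus cell-permeant prosubstrate) were seeded at 600 cells/well, incubated 5 h at 37 C/5% CO2, then pinned with compounds in DMSO; nonlytic luminescence tracked viability during 40 h treatment.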

Where “and” joins values, the source holds several entries; their conditions need not be identical. Identical values can stand only once. Inconclusive results are not listed. A structure can be active in one record and inactive in another. Calls of active or inactive are those of the source. Unless noted, the call rests on the fitted dose curve; in most records, active means well fitted curve in the direction sought with a large enough effect in the repeat runs; inconclusive means weak or mixed curves; inactive means no such curve, though single readings can be large; an effect the other way counts as inactive or inconclusive.
On the % scale 0 is the no-effect control and ±100 the full control effect.

With `CCOC(=O)C(C#N)=C(c1ccccc1)c1ccccc1`, the Potency entry in [1], in [3], in assay [4], in assay [7], in [8] and in [9] was “inactive” each time. The Potency entry in assay [10] is “inactive”. The compound was called inactive in assay [2]. In addition, the Potency in assay [5] was 48.6 µM (active). The activity change, positive = activation is -21.7% (inactive) in assay [6] (at 42.5 µM (top of the series)) and -34.2% (inactive) in [6] (at 92.4 µM (top of the series)).
Consider `Clc1nc(Cl)c(Cl)c(Cl)c1Cl`, for which the Potency result in assay [1], in assay [3], in [4], in assay [5], in assay [7] and in assay [8] was “inactive” each time. The Potency entry in assay [9] and in assay [10] was “inactive” each time. Besides, the call in assay [2] was inactive. The activity change, positive = activation in assay [6] (at 92.4 µM (top of the series)) was 4.58% (inactive) and 5.62% (inactive).
Consider `CCC(C)CO` (stereo not given), for which the Potency entry in assay [1], in assay [3], in assay [4], in assay [5], in [7] and in [9] was “inactive” each time. Also, the Potency result in assay [10] was “inactive”. For the same compound, the result in assay [2] was inactive. For the same compound, the activity change, positive = activation in [6] (at 92.4 µM (top of the series)) is 1.13% (inactive) and -5.81% (inactive). Further, the Potency entry in assay [8] is “inactive and 24.5 µM (active)”.
With `CC(C)Oc1ccc2c(=O)c(-c3ccccc3)coc2c1`, the Potency result in [1], in [3], in assay [4], in assay [5], in [7] and in assay [9] was “inactive” in each case. Moreover, the Potency entry in [10] is “inactive”. Besides, the compound was called inactive in [2]. In [6] (at 42.5 µM (top of the series)), the activity change, positive = activation is 38.2% (active) and 33.2% (active).
As to `C#C[C@]1(O)CC[C@H]2[C@@H]3CCc4cc(OC)ccc4[C@H]3CC[C@@]21C`, the Potency result in assay [1], in assay [3], in [5], in [7], in assay [9] and in assay [10] was “inactive” each time. The outcome in assay [2] was inactive. For the same compound, the Potency in assay [4] was 45 µM (active); in assay [8], 24.5 µM (active) and 19 µM (active). The results for the activity change, positive = activation in assay [6] (at 42.5 µM (top of the series)) and in assay [6] (at 92.4 µM (top of the series)) were -12.2% (inactive) and -15.3% (inactive), respectively.
With `CN(C)C(=N)N=C(N)N`, the Potency entry in assay [1], in assay [3], in assay [4], in assay [7], in [8] and in [9] was “inactive” each time. Further, the compound was called inactive in assay [2].
Consider `CC(C)OB(OC(C)C)OC(C)C`, for which the Potency entry in assay [1], in assay [3], in assay [4], in assay [5], in assay [7] and in [8] was “inactive” throughout. The Potency result in assay [9] and in [10] was “inactive” in each case. Further, the outcome in assay [2] was inactive. Also, the activity change, positive = activation in [6] (at 92.4 µM (top of the series)) is -0.608% (inactive) and 0.13% (inactive).
Turning to `CCCCCCCCCCCO`, the Potency entry in [1], in assay [3], in assay [4], in assay [5], in [7] and in [8] was “inactive” in each case. Also, the Potency entry in [9] and in assay [10] was “inactive” throughout. In addition, in [2], the call was inactive. In addition, in [6] (at 92.4 µM (top of the series)), the activity change, positive = activation was -4.02% (inactive) and 0.762% (inactive).
With `Cc1ccc2c(n1)Oc1ccc(C(C)C(=O)OCC(=O)N(C)C)cc1C2` (stereo not given), the Potency entry in [1], in assay [3], in assay [4], in assay [5], in assay [7] and in assay [8] was “inactive” throughout. In addition, the Potency entry in assay [9] was “inactive”. Further, the compound was called inactive in [2]. Further, the activity change, positive = activation in assay [6] (at 42.5 µM (top of the series)) was 24.3% (active) and 6.58% (inactive).
For `c1ccc2cc(Nc3ccc(Nc4ccc5ccccc5c4)cc3)ccc2c1`, the Potency entry in assay [1], in [3], in [4], in assay [5], in assay [7] and in assay [8] was “inactive” throughout. In addition, the Potency result in assay [9] and in assay [10] was “inactive” throughout. The outcome in assay [2] was inactive. The activity change, positive = activation in [6] (at 92.4 µM (top of the series)) is 1.47% (inactive) and 5.2% (inactive).
For `CCC(C)OC(=O)c1ccc(O)cc1` (stereo not given), the Potency result in assay [1], in assay [3], in assay [4], in [5], in assay [7] and in assay [9] was “inactive” each time. Besides, the outcome in [2] was inactive. Further, the activity change, positive = activation in [6] (at 92.4 µM (top of the series)) was 6.7% (active).
Turning to `CCOCCOCCO`, the Potency entry in assay [1], in [3], in [4], in assay [5], in assay [7] and in [8] was “inactive” in each case. Besides, the Potency entry in assay [9] and in [10] was “inactive” throughout. The result in assay [2] was inactive. In addition, in assay [6] (at 92.4 µM (top of the series)), the activity change, positive = activation was -1.39% (inactive) and 2.46% (inactive).
For the compound `OC1CCCCCCCCCCC1`, the Potency entry in assay [1], in assay [3], in assay [4], in [7] and in assay [8] was “inactive” each time. Besides, the compound was called inactive in assay [2]. Further, in assay [9], the Potency result is “inactive and 43.6 µM (active)”.
Turning to `COc1cc([C@@H]2c3cc4c(cc3[C@H](O)[C@H]3COC(=O)[C@H]23)OCO4)cc(OC)c1OC`, the Potency result in assay [1], in [3], in assay [4], in assay [7] and in assay [9] was “inactive” throughout. Further, the result in [2] was inactive. Further, in assay [8], the Potency was 48.9 nM (active).
For the compound `O=C1c2cccc(O)c2C(=O)c2c(O)cccc21`, the Potency result in assay [1], in assay [3], in [4], in [7] and in assay [9] was “inactive” throughout. The compound was classed as inactive in assay [2]. Further, the figures for the activity change, positive = activation in assay [6] (at 42.5 µM (top of the series)) and in [6] (at 92.4 µM (top of the series)) were -19.1% (inactive) and -20.9% (inactive), respectively.
Take `O=c1oc(=O)c2cc3c(=O)oc(=O)c3cc12`: the Potency result in assay [1], in [3], in assay [4], in [5], in [7] and in assay [8] was “inactive” throughout. Further, the Potency result in [9] and in assay [10] was “inactive” throughout. For the same compound, in assay [2], the call was inactive. In assay [6] (at 92.4 µM (top of the series)), the activity change, positive = activation is 1.24% (inactive) and 2.94% (inactive).
On to `COc1c(Cl)c(Cl)c(Cl)c(Cl)c1Cl`, for which the Potency entry in [1], in [3], in [4], in [5], in [7] and in assay [8] was “inactive” in each case. Further, the Potency entry in assay [9] was “inactive”. Further, in assay [2], the outcome was inactive. In addition, in assay [6] (at 92.4 µM (top of the series)), the activity change, positive = activation is 0.259% (inactive) and 0.227% (inactive).
As to `C=C(C)C(=O)OCCOC(=O)C(=C)C`, the Potency result in assay [1], in assay [3], in [4], in assay [5], in assay [7] and in assay [8] was “inactive” each time. The Potency entry in assay [9] and in [10] was “inactive” in each case. In assay [2], the outcome was inactive. In [6] (at 92.4 µM (top of the series)), the activity change, positive = activation is -0.0914% (inactive) and 4.51% (inactive).
Consider `CCCC(=O)O`, for which the Potency entry in assay [1], in [3], in [4], in assay [5], in assay [7] and in assay [8] was “inactive” each time. Besides, the Potency result in assay [9] and in [10] was “inactive” throughout. Further, the compound was classed as inactive in assay [2]. For the same compound, the activity change, positive = activation in assay [6] (at 92.4 µM (top of the series)) is 4.22% (inactive) and -0.802% (inactive).
With `COC(C)COC(C)COC(C)CO` (stereo not given), the Potency result in assay [1], in [3], in assay [4], in [5], in assay [7] and in assay [8] was “inactive” each time. In addition, the Potency entry in assay [9] and in [10] was “inactive” in each case. In assay [2], the outcome was inactive. In addition, the activity change, positive = activation in [6] (at 92.4 µM (top of the series)) is -7.02% (inactive) and 0.149% (inactive).
Regarding `C[C@]12CC[C@H]3[C@@H](CCC4=CC(=O)CC[C@@]43C)[C@@H]1CC[C@@H]2C(=O)CO`, the Potency result in [1], in assay [4], in assay [7] and in assay [9] was “inactive” throughout. Further, in assay [2], the compound was called inactive. For the same compound, the Potency in [5] is 27.3 µM (active) and 26.6 µM (active); in assay [8], 24500 nM (active). Further, the activity change, positive = activation in assay [6] (at 42.5 µM (top of the series)) is -34.2% (inactive); in assay [6] (at 92.4 µM (top of the series)), -55.9% (inactive).
